# According to PubChem BioAssay:
# Calls of active or inactive are those of the source. Unless noted, no stated cut-off is given here; in the data, active means nuclear beta-catenin stimulation mostly above about 4.2% (no sharp cut-off); inactive means mostly below about 10%.
# How the values were obtained:
# [1] = stimulators of nuclear beta-catenin in C2C12, primary screen, imaging, WNT3A-conditioned medium, mouse C2C12, NPC library (AID 1117326); settings: stronger effect = higher value; further: reference of the scale not given here
# [2] = stimulators of insulin release from INS-1E, primary screen, cell-based, 5 mM glucose, NPC library (AID 1117329;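 active means compound raises insulin release from rat beta cells at 5 mM glucose, no numeric limit stated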; further: reference of the scale not given here); settings: rat INS-1E insulin secretion, at 10 µM, stronger effect = higher value
# [3] = growth inhibition of GSK3B-pretreated HCT116 cells – cell-based, CellTiter-Glo, 0.2 to 20 µM (AID 1117336;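 active means compounds lowering colon cancer cell viability after pretreatment blocking the GSK3B kinase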); settings: HCT116 viability after GSK3B inhibitor, at 20 µM, stronger effect = higher value
# [4] = inhibition of endothelial tube formation, primary screen, imaging, VEGF stimulated, CD31 staining, tube area, NPC library (AID 1117340;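 active means compound that reduces growth-factor-driven endothelial tube area in a mixed cell culture, no cutoff stated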); settings: VEGF-stimulated ADSC/ECFC co-culture, at 10 µM, stronger effect = higher value
# [5] = glucagon-like peptide 1 release enhancers, primary assay, NCI-H716 cell line, NPC library (AID 1117341;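 active means compound raises GLP1 secretion from the human gut endocrine cells, with no numeric limit stated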; further: reference of the scale not given here); settings: NCI-H716 cells, at 10 µM, stronger effect = higher value
# [6] = HCT116 colon cancer cell growth inhibition, primary screen, CellTiter-Glo luminescence, NPC library (AID 1117342;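 active means compounds that lower survival of HCT116 colon cancer cells in the luminescence readout, no numeric limit stated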); settings: at 20 µM (top of the series)
# [7] = CellTiter-Glo luminescent readout of SW480 viability loss, NPC library primary (AID 1117343;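 active means compounds that lower viability of the colon cancer cells in the luminescence readout, with no numeric limit stated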); settings: CellTiter-Glo luminescence; at 20 µM (top of the series)
# [8] = decreased DLD-1 cellular survival, CellTiter-Glo luminescent readout, NPC compound collection, primary HTS (AID 1117346;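 active means compounds that lower survival of DLD-1 colon cancer cells in the luminescence readout, no cutoff given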); settings: DLD-1 viability, CellTiter-Glo luminescence; at 20 µM (top of the series)
Structure (SMILES),nuclear beta-catenin stimulation ([1]; at 10 µM),"nuclear beta-catenin stimulation ([1]; stimulation, at 2 µM)",insulin secretion stimulation [2],viability decrease [3],tube area decrease [4],GLP1 secretion stimulation [5],inhibition of viability [6],viability decrease (inhibition) [7],viability decrease (inhibition) [8]
CCCCCCCCCCCCCCCC[N+](C)(C)CC,13.3% (inactive),9.2%,0.7% (inactive),99% (active),106% (active),20.2% (active),99.1% (active),102% (active),101% (active)
COc1ccc(/C=C/C(=O)c2ccc(OC)cc2OC)cc1,7.4% (inactive),-0.5%,2.6% (inactive),77.7% (active),54.9% (active),-6.1% (inactive),58.1% (active),94.5% (active),81.6% (active)
O=C(OCCN1CCOCC1)c1cccnc1Nc1cccc(C(F)(F)F)c1,1.2% (inactive),-0.8%,-0.1% (inactive),42% (inactive),8.9% (inactive),3.6% (inactive),55.9% (active),62.3% (active),28.3% (inactive)
CNC(=O)CN(CCN(CCN(CC(=O)[O-])CC(=O)NC)CC(=O)[O-])CC(=O)[O-].O.[Gd+3],1.4% (inactive),-0.1%,0.2% (inactive),38.3% (inactive),18.9% (inactive),-4.4% (inactive),25.4% (inactive),30.9% (inactive),3.8% (inactive)
CCOC(=O)c1ccc(OCCN2C[C@H](O)[C@@H](O)[C@H](O)[C@H]2CO)cc1,1.7% (inactive),0.9%,0.1% (inactive),-17.2% (inactive),10.1% (inactive),-1% (inactive),-40.4% (inactive),-62.9% (inactive),-12.5% (inactive)
CC(O)COc1ccccc1 (stereo not drawn),-0.1% (inactive),1.5%,-0.2% (inactive),-28.5% (inactive),11.1% (inactive),0.5% (inactive),-11.1% (inactive),-146% (inactive),-19.2% (inactive)
OC(C#CCN1CCCC1)(c1ccccc1)c1ccccc1,1.6% (inactive),0.1%,4.7% (inactive),20.5% (inactive),11.1% (inactive),5.5% (inactive),21.4% (inactive),9.7% (inactive),-4.2% (inactive)
CN(C)c1ccc(C(=C2C=CC(=[N+](C)C)C=C2)c2ccccc2)cc1,4.5% (active),63.1%,0.2% (inactive),100% (active),109% (active),0.7% (inactive),99.7% (active),102% (active),102% (active)
CC(=O)Nc1ccc(S(=O)(=O)Nc2cc(C)on2)cc1,1.7% (inactive),0.3%,0.5% (inactive),-7% (inactive),-15.5% (inactive),0.1% (inactive),0.8% (inactive),-14.4% (inactive),2% (inactive)
CC(=O)CCC(=O)O,-1.6% (inactive),-1.3%,2% (inactive),-4.6% (inactive),0.2% (inactive),-2.2% (inactive),-6.13% (inactive),20% (inactive),-8.6% (inactive)
CCCCC/C=C\C/C=C\CCCCCCCC(=O)NC(C)c1ccccc1 (stereo not drawn),0.2% (inactive),2.1%,1% (inactive),23.3% (inactive),-5.3% (inactive),0.2% (inactive),52% (active),13.5% (inactive),3.3% (inactive)
CO/N=C(/C(=O)N[C@@H]1C(=O)N2C(C(=O)O)=C(Cn3nnc(C)n3)CS[C@H]12)c1csc(N)n1,-0.1% (inactive),-1%,3.2% (inactive),2.9% (inactive),13.4% (inactive),0.9% (inactive),-1.5% (inactive),10.8% (inactive),1% (inactive)
CCCCNC(=O)NS(=O)(=O)c1ccc(N)cc1,1.6% (inactive),0.7%,0.4% (inactive),2.75% (inactive),-10.5% (inactive),1.9% (inactive),1.4% (inactive),27.3% (inactive),8.7% (inactive)
Nc1nc(N)c(-c2ccccc2)s1,0.4% (inactive),2.2%,-2% (inactive),-1.63% (inactive),16.7% (inactive),2.1% (inactive),10.2% (inactive),48.5% (inactive),2.53% (inactive)
CCOC(=O)COc1ccc2c(C)c(CCN(CC)CC)c(=O)oc2c1Cl,-2.3% (inactive),-0.4%,0% (inactive),-5% (inactive),45.5% (active),2.5% (inactive),15.1% (inactive),7.8% (inactive),-17.9% (inactive)
CC(C)(C)CC(=O)OCC(=O)[C@@]1(O)CC[C@H]2[C@@H]3CCC4=CC(=O)C=C[C@]4(C)[C@H]3[C@@H](O)C[C@@]21C,3% (inactive),0.9%,0% (inactive),-93.8% (inactive),10.8% (inactive),3.3% (inactive),20.7% (inactive),57.4% (active),13.2% (inactive)

Structure (SMILES),nuclear beta-catenin stimulation ([1]; at 10 µM),"nuclear beta-catenin stimulation ([1]; stimulation, at 2 µM)",insulin secretion stimulation [2],viability decrease [3],tube area decrease [4],GLP1 secretion stimulation [5],inhibition of viability [6],viability decrease (inhibition) [7],viability decrease (inhibition) [8]
CCCCN(CCCC)C(C(N)=O)c1ccc(OC)cc1 (stereo not drawn),0% (inactive),-1.4%,36.4% (active),-5.1% (inactive),6.6% (inactive),2.1% (inactive),30.2% (inactive),10.2% (inactive),2.6% (inactive)
COc1cc2nc(Cl)nc(N)c2cc1OC,0.1% (inactive),-1.5%,2.8% (inactive),13.3% (inactive),9.3% (inactive),0.6% (inactive),22.3% (inactive),-4.5% (inactive),21.8% (inactive)
CCOC(=O)Oc1ccc(CCNC(=O)[C@H](CCSC)NC(C)=O)cc1OC(=O)OCC,-0.7% (inactive),1.3%,-1.6% (inactive),41% (inactive),1.3% (inactive),-1.1% (inactive),2.33% (inactive),14.7% (inactive),18.4% (inactive)
O=C(CCC1CCN(Cc2ccccc2)CC1)c1ccc2c(c1)NCCCC2,3.2% (inactive),3.5%,4.2% (inactive),53.5% (active),12.9% (inactive),4.3% (inactive),81.9% (active),93.9% (active),62.1% (active)
COc1cc(OC)nc(O[C@H](C(=O)O)C(OC)(c2ccccc2)c2ccccc2)n1,2.7% (inactive),-0.4%,1% (inactive),1.1% (inactive),-16.9% (inactive),3.3% (inactive),1.2% (inactive),6.1% (inactive),2.4% (inactive)
O=Cc1ccc(O)c(O)c1O,1.4% (inactive),1.9%,-1.7% (inactive),87.5% (active),3.3% (inactive),3.4% (inactive),44.2% (inactive),78.5% (active),36.5% (inactive)
O=[N+]([O-])c1ccc(/C=N\O)o1,2% (inactive),0.4%,-3.1% (inactive),35.1% (inactive),-16.1% (inactive),4% (inactive),8.8% (inactive),53.4% (active),4.47% (inactive)
CCOC(=O)C(=O)CCc1ccccc1,0.7% (inactive),2%,2.2% (inactive),-4.7% (inactive),-7.2% (inactive),5% (inactive),10.3% (inactive),-2.4% (inactive),1% (inactive)
O=C(CCOCCOCCOCCOCCC(=O)Nc1c(I)cc(I)c(C(=O)O)c1I)Nc1c(I)cc(I)c(C(=O)O)c1I,-0.1% (inactive),-1.6%,0.1% (inactive),-4.7% (inactive),-12% (inactive),0.3% (inactive),-2.1% (inactive),-14.8% (inactive),-2.6% (inactive)
CCCCCCCCCCCCCCCCCCNC(=O)OC1CCN(C(=O)OC[C@H](COC(=O)N(Cc2cccc[n+]2CC)C(=O)c2ccccc2OC)OC)CC1,10.2% (inactive),0.5%,117% (active),110% (active),111% (active),213% (active),112% (active),131% (active),101% (active)
O=[N+]([O-])c1ccc(Oc2ccc(N=C=S)cc2)cc1,36.7% (inactive),1.6%,-0.5% (inactive),97.7% (active),108% (active),-5% (inactive),98.9% (active),95.7% (active),100% (active)
O=C1Nc2cc(Cl)ccc2Oc2ccccc21,0% (inactive),-0.5%,-0.2% (inactive),55.1% (active),17.8% (inactive),-0.4% (inactive),10.7% (inactive),-6.3% (inactive),-57.3% (inactive)
CC(C)C(=O)OCc1cccc(OC(=O)[C@@H]2N3C(=O)[C@@H](NC(=O)Cc4ccccc4)[C@H]3SC2(C)C)c1,0.9% (inactive),-0.1%,2.2% (inactive),117% (active),-4.7% (inactive),3.4% (inactive),123% (active),60.1% (active),10.1% (inactive)
Cc1ccccc1C(=O)N1CC/C(=N\OS(=O)(=O)O)c2ccc(Cl)cc21,0.7% (inactive),-1.3%,3.05% (inactive),19.7% (inactive),-2.3% (inactive),3.1% (inactive),1.4% (inactive),-15.6% (inactive),-6.4% (inactive)
CCN(CC)CC(=O)OCC(=O)[C@@]1(O)CC[C@H]2[C@@H]3CCC4=CC(=O)CC[C@]4(C)[C@H]3[C@@H](O)C[C@@]21C,-0.5% (inactive),-0.8%,-0.5% (inactive),-24.6% (inactive),0.8% (inactive),1.1% (inactive),-15.9% (inactive),37.2% (inactive),-9.9% (inactive)
CC(C)(C)c1cc(C=O)cc(C(C)(C)C)c1O,2% (inactive),4.1%,1.1% (inactive),19.1% (inactive),10.5% (inactive),0.6% (inactive),4.5% (inactive),-22.1% (inactive),-10% (inactive)
